Results filed as inconclusive are left out. Values without a mark were called inactive. Active and inactive are the calls of the source. Calls come from the whole dose curve; as a rule, active = well fitted curve in the direction sought with a large enough effect; inconclusive = small, poorly fitted or top-dose-only effect, or another doubt; inactive = no such curve, though single readings can be large; an effect the other way counts as inactive or inconclusive.

The values that follow come from PubChem BioAssay (NCATS).

Experiment [1] deals with Tumor susceptibility gene 101 protein (Homo sapiens) (UniProt Q99816). The experiment is described as follows: qHTS Assay for Iinhibitors of HIV-1 Budding by Blocking the Interaction of PTAP/TSG101: Hit Validation (AID 651600). For activity change, negative = inhibition: % is set by controls: 0 for no effect and ±100 for the full control effect. Note: nearly all actives have a fitted effect of over 70% in size. Note: potency is the fitted concentration of half-maximal effect. In short, it runs like this: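 Displacement of a FITC-labeled PTAP-motif peptide (50 nM) from the Tsg101 binding domain (10 uM) was monitored by fluorescence polarization after a 20 min room-temperature incubation.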
Tumor susceptibility gene 101 protein (Homo sapiens), sequence (Q99816 whole entry, looked up, the tested form may be a part): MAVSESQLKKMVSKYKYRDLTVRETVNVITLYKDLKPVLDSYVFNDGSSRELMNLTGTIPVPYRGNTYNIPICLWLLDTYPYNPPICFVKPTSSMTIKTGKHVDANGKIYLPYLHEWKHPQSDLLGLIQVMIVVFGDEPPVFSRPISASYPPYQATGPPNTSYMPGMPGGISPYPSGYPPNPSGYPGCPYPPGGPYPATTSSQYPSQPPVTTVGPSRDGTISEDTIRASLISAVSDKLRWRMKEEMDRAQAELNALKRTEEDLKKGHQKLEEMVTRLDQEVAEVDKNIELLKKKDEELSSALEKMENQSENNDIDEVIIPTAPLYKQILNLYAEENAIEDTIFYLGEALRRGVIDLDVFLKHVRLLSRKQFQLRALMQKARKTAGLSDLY
A general note: In qHTS, concentration-response curves come from the screen itself.

Experiment [2] has as its target Rap guanine nucleotide exchange factor 3 (Homo sapiens) (UniProt O95398). The experiment is described as follows: Confirmatory qHTS for antagonist of cAMP-regulated guanine nucleotide exchange factor 3 (EPAC1) (AID 1645880).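 For activity, negative = inhibition: plate controls were DMSO only for no effect and full effect of the ATA control for full effect.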 Note: nearly all actives have a fitted effect of over 55% in size. Note: potency is the fitted concentration of half-maximal effect. The note with it: EPAC1 Rap1B-BODIPY-GDP exchange, fluorescence; activity, negative = inhibition: at 115 µM (top of the series). In short, it runs like this:
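Nucleotide exchange uses 100 nM EPAC1, 250 nM RAP1B-BODIPY-GDP and 50 uM GDP, with compounds in a concentration-titration series. After 5 min at room temperature, fluorescence (480 nm ex/540 nm em) is read every 5 min for 30 min. Data are normalized to control ATA and DMSO.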

The target is the same in experiment [3]. The experiment is described as follows: Confirmatory qHTS for agonist of cAMP-regulated guanine nucleotide exchange factor 3 (EPAC1) (AID 1645881).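 For activation: EPAC1 catalysed release of BODIPY-GDP from Rap1B seen as fluorescence loss; 100% = effect of cAMP agonist control.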 Note: nearly all actives have a fitted effect of over 75% in size. Note: potency is the fitted concentration of half-maximal effect.
Experiment [4] concerns the target Rap guanine nucleotide exchange factor 4 (Homo sapiens) (UniProt Q8WZA2). The experiment is described as follows: Confirmatory qHTS for agonist of cAMP-regulated guanine nucleotide exchange factor 4 (EPAC2) (AID 1645884). For activation: % is set by controls: 0 for no effect and ±100 for the full control effect. Note: nearly all actives have a fitted effect of over 65% in size. Note: potency is the fitted concentration of half-maximal effect.
Experiment [5] has the same target. The experiment is described as follows: Confirmatory qHTS for antagonist of cAMP-regulated guanine nucleotide exchange factor 4 (EPAC2) (AID 1645885). For activity change, negative = inhibition: % is set by controls: 0 for no effect and ±100 for the full control effect. Note: nearly all actives have a fitted effect of over 25% in size. Note: potency is the fitted concentration of half-maximal effect.
Experiment [6] deals with Rap guanine nucleotide exchange factor 3 (Homo sapiens) (UniProt O95398). The experiment is described as follows: Counterscreen qHTS for antagonist of cAMP-regulated guanine nucleotide exchange factor 3 (EPAC1) (AID 1645888).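 Note: fluorescence loss as bound BODIPY-GDP is released from Rap1B; % of control where 0% means no effect.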 In short, it runs like this:
(§1)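 Rap1B-BODIPY-GDP 250 nM + GDP 50 uM; cpds 7-pt, final 9.74 nM–152 uM (activator mode) or from 7.32 nM upwards (inhibitor mode); RT; FI 480/540 nm at 5 and 30 min, then ± cAMP, reread.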
For orientation: The purpose of a counterscreen is to sort out artefacts and off-target activity.

Experiment [7] has the same target. The experiment is described as follows: Counterscreen qHTS for agonist of cAMP-regulated guanine nucleotide exchange factor 3 (EPAC1) (AID 1645889). For activation: % of control where 0% means no effect. Note: nearly all actives have a fitted effect of over 40% in size. Note: potency is the fitted concentration of half-maximal effect. The method in brief: as §1
Experiment [8] can be described thus: qHTS for Inhibitors of the vitamin D receptor (VDR): Hit Validation using a Texas Red Assay (AID 602201). Note: potency is the fitted concentration of half-maximal effect. In short, it runs like this: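 After a 2-hour room-temperature incubation, polarization of Texas-Red emission was read (Ex 595 nm/Em 615 nm). Final mix contained 7 nM Texas Red, 1.5 uM VDR-LBD and LG19078.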

Rap guanine nucleotide exchange factor 3 (Homo sapiens), sequence (O95398 whole entry, looked up): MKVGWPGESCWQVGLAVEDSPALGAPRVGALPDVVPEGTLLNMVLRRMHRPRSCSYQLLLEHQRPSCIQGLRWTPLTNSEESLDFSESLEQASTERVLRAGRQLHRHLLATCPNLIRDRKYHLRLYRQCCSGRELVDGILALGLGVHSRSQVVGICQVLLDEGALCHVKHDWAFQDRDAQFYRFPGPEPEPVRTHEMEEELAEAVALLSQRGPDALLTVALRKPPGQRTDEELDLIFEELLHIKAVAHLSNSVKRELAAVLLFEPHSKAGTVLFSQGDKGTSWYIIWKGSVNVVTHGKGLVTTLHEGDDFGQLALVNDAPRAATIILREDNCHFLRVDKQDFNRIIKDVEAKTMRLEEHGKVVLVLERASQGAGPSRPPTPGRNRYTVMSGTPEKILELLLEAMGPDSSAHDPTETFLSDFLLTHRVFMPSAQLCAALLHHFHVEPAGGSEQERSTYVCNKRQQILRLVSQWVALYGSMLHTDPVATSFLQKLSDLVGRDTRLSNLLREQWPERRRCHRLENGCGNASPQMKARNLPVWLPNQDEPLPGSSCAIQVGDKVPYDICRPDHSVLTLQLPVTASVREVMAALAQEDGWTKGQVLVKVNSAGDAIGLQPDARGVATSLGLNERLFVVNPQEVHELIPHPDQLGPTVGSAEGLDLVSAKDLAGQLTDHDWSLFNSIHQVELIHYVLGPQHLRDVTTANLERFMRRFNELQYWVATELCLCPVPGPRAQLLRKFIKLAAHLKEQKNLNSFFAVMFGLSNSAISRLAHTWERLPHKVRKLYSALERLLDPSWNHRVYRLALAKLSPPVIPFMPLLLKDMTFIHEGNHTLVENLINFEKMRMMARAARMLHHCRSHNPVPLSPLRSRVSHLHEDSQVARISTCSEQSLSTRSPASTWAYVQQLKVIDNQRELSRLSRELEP
Rap guanine nucleotide exchange factor 4 (Homo sapiens), sequence (Q8WZA2 whole entry, looked up): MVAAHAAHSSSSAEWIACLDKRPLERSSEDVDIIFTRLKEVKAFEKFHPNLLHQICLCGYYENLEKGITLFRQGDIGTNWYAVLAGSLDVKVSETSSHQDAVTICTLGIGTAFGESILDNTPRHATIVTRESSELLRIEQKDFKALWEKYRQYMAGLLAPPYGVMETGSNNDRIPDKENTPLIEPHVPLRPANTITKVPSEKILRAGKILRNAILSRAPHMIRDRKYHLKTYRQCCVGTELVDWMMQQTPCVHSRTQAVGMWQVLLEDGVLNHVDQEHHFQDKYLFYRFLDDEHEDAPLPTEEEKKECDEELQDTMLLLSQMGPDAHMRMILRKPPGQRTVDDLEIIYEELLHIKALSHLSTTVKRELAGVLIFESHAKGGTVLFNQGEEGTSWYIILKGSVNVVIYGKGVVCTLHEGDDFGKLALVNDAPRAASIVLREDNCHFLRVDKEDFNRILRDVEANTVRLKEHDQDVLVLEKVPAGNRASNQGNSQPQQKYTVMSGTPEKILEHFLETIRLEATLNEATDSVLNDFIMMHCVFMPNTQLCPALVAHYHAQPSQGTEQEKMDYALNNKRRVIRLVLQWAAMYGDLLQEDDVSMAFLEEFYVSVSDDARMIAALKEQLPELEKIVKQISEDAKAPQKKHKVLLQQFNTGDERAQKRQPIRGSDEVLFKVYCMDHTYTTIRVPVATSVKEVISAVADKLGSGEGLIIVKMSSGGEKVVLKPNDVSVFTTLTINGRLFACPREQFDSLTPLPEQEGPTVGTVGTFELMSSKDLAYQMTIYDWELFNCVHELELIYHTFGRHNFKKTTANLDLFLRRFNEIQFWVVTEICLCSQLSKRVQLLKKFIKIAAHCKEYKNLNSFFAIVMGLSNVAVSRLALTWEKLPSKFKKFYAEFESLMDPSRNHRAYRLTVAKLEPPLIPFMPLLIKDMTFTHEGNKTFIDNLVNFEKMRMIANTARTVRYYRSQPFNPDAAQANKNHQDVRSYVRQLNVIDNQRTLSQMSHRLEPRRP

Consider `Cc1cccc(N2C(=O)c3cccc4c(N(C)CCO)ccc(c34)C2=O)c1`, for which the Potency was 3.66 µM (active) in experiment [1], 89.1 µM (active) in experiment [3], 100 µM (active) in experiment [4] and 39.8 µM (active) in experiment [7]. Also, the Potency entry in experiment [2], in experiment [5] and in experiment [6] was “inactive” each time.
Take `N#CC(C(=O)NCc1ccccc1)c1nc2ccccc2nc1N1CCCC1` (stereo not given): the Potency result in experiment [1], in experiment [2], in experiment [6] and in experiment [7] was “inactive” throughout. Besides, the Potency was 100 µM (active) in experiment [3], 89.1 µM (active) in experiment [4] and 75.7 µM (active) in experiment [5].
Regarding `CC1=NOC(=O)/C1=C\c1ccc(-c2ccc(Br)cc2)o1`, the Potency in experiment [8] is 3.16 µM (active); in experiment [2], 25.1 µM (active). The Potency result in experiment [3] and in experiment [5] was “inactive” each time. In addition, the activation in experiment [4] was -0.7% [at 17.1 µM, percent relative to cAMP agonist control]; in experiment [7] it was 11.6% [at 30.8 µM]. The activity change, negative = inhibition in experiment [6] is -10.2% [at 30.8 µM].
On to `CN(C)c1ccc(/C=C(\C#N)C(=O)Nc2nc3c(s2)CCN(Cc2ccccc2)C3)cc1`, for which the Potency result in experiment [1], in experiment [2], in experiment [5] and in experiment [6] was “inactive” throughout. Further, the Potency in experiment [3] and in experiment [4] was 100 µM (active) each time.
`COc1cc(OC)c(-c2cc(C(=O)O)ccc2OC)c(OC)c1`: the Potency result in experiment [1], in experiment [2], in experiment [3] and in experiment [5] was “inactive” each time. The activation was 1.75% [at 17.1 µM, percent relative to cAMP agonist control] in experiment [4] and 38.4% [at 30.8 µM] in experiment [7]. In addition, the activity change, negative = inhibition in experiment [6] is -0.0153% [at 30.8 µM].
With `Cc1ccc2oc(=O)c(/C=C(\O)c3cccs3)nc2c1`, the Potency entry in experiment [2] is “inactive”. In addition, the Potency in experiment [3] was 100 µM (active); in experiment [4] it was 89.1 µM (active); in experiment [5], 23.9 µM (active); in experiment [7], 39.8 µM (active).
As for `CCCC(=O)N=C1SC2CS(=O)(=O)CC2N1c1ccc(CC)cc1` (stereo not given), the Potency result in experiment [2], in experiment [3] and in experiment [5] was “inactive” each time. The activation in experiment [4] is -7.85% [at 17.1 µM, percent relative to cAMP agonist control]; in experiment [7], -1.33% [at 30.8 µM].
For `COc1ccc(N2CCN(CCCNC(=O)c3ccc4nc(CCc5ccccc5)oc4c3)CC2)cc1`, the Potency entry in experiment [2], in experiment [3], in experiment [4], in experiment [5] and in experiment [7] was “inactive” each time.
For `CCC/C=C/c1ccc(CN2C(CC(C)C)C(=O)N(Cc3cn(CCC4OCCO4)nn3)CCS2(=O)=O)cc1` (stereo not given), the Potency is 37.9 µM (active) in experiment [2] and 23.9 µM (active) in experiment [5]. For the same compound, the Potency result in experiment [3], in experiment [4] and in experiment [7] was “inactive” throughout.
Consider `CCOC(=O)N1CCC2CC1c1cc(-c3cccc(OC)c3)ccc12` (stereo not given), for which the Potency entry in experiment [2], in experiment [3], in experiment [4], in experiment [5] and in experiment [7] was “inactive” each time.
In the case of `Cc1ccc(C(=O)NN2C(=O)/C(=C/c3cn(C)c4ccccc34)SC2=S)cc1`, the Potency in experiment [1] was 14.6 µM (active). For the same compound, the Potency entry in experiment [2], in experiment [3], in experiment [4], in experiment [5] and in experiment [6] was “inactive” throughout.
Regarding `COc1ccc(S(=O)(=O)Nc2c(C)nn(C)c2C)cc1Br`, the Potency result in experiment [2], in experiment [3], in experiment [4], in experiment [5] and in experiment [7] was “inactive” each time.
Turning to `O=S(=O)(O)c1cc(O)c(N=Nc2ccc(O)cc2O)c2ccccc12`, the Potency in experiment [2] is 37.9 µM (active); in experiment [5] it was 21.3 µM (active). For the same compound, the Potency entry in experiment [3], in experiment [4] and in experiment [7] was “inactive” throughout.
Take `CCN1CCc2c(sc(NC(=O)c3ccc(S(=O)(=O)N4CCCCCC4)cc3)c2C(=O)NC)C1`: the Potency result in experiment [2], in experiment [3], in experiment [4], in experiment [5] and in experiment [7] was “inactive” each time.
For `CCOC(=O)c1c(-c2ccc(-c3ccccc3)cc2)csc1NC(=O)CCC(=O)O`, the Potency in experiment [2] is 42.6 µM (active). Besides, the Potency result in experiment [3], in experiment [4], in experiment [5] and in experiment [7] was “inactive” throughout.
On to `O=C(COC(=O)COc1ccc(Cl)cc1Cl)NC1CCCC1`, for which the Potency result in experiment [2], in experiment [3] and in experiment [5] was “inactive” each time. The activation is 9.18% [at 17.1 µM, percent relative to cAMP agonist control] in experiment [4] and -1.05% [at 30.8 µM] in experiment [7].
Take `CCc1ccc([C@@H]2CC=C(C(=O)O)[C@H](c3ccc(C(C)(C)C)cc3)N2S(=O)(=O)c2ccc(C)cc2)cc1`: the Potency in experiment [2] and in experiment [5] was 37.9 µM (active) each time. Also, the Potency result in experiment [3], in experiment [4] and in experiment [7] was “inactive” throughout.
Take `COc1ccc(-c2c(-c3ccccc3OC)oc3ccccc23)cn1`: the Potency result in experiment [2], in experiment [3] and in experiment [5] was “inactive” each time. The activation in experiment [4] is 1.88% [at 17.1 µM, percent relative to cAMP agonist control]; in experiment [7] it was 7.21% [at 30.8 µM].
`C=CCN(CC=C)C(=O)COn1nnc2ccc(S(=O)(=O)N3CCOCC3)cc21`: the Potency result in experiment [2], in experiment [3], in experiment [4], in experiment [5] and in experiment [7] was “inactive” throughout.
On to `CC(=O)Nc1cccc(/C(C)=N/Nc2ccc(S(=O)(=O)Nc3ccccc3C(=O)O)cc2[N+](=O)[O-])c1`, for which, in experiment [2], the Potency is 21.3 µM (active). Also, the Potency result in experiment [3], in experiment [4], in experiment [5] and in experiment [7] was “inactive” throughout.
`C=CCn1cc(C(=O)NCCCOC)c(=O)c2cc(S(=O)(=O)N(CC)CC)ccc21`: the Potency entry in experiment [2], in experiment [3], in experiment [4], in experiment [5] and in experiment [7] was “inactive” throughout.
For the compound `Cn1/c(=N\NC(=O)C2CCCCC2)sc2ccccc21`, the Potency entry in experiment [2], in experiment [3], in experiment [4], in experiment [5] and in experiment [7] was “inactive” in each case.
`COc1cc(CN2CCN(C(=O)CC(C)C)CC2)c([N+](=O)[O-])cc1OC`: the Potency result in experiment [2], in experiment [3] and in experiment [5] was “inactive” throughout. Moreover, the activation in experiment [4] was 2.13% [at 17.1 µM, percent relative to cAMP agonist control]; in experiment [7], 8.51% [at 30.8 µM].
